# Results from PubChem BioAssay (NCI).
# About 83,000 compounds went through this panel and 20% of them were active in at least one assay; those are over-represented in the sample as a whole.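 Compound tested at a single concentration for 48 hours in 96-well plates; a percent growth value below 10 was scored as active.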 Values without a mark were called inactive. Activity calls are given as the source filed them.
# Assays:
# Experiment in all cases: NCI-60 one-dose screen, 48 h (100 = growth as untreated, 0 = no growth, -100 = all killed)
# Conditions in all cases: 10 µM unless noted
# [1] = system: SR leukemia
# [2] = system: RPMI-8226 leukemia
# [3] = system: OVCAR-8 ovarian
# [4] = system: OVCAR-5 ovarian
# [5] = system: OVCAR-4 ovarian
# [6] = system: SK-OV-3 ovarian
# [7] = system: IGROV1 ovarian
# [8] = system: OVCAR-3 ovarian
# [9] = system: HS 578T breast
# [10] = system: NCI/ADR-RES ovarian
# [11] = system: T-47D breast
# [12] = system: BT-549 breast
# [13] = system: MDA-MB-435 melanoma
# [14] = system: SW-620 colon
# [15] = system: MCF7 breast
# [16] = system: HCT-116 colon
# [17] = system: HCC-2998 colon
# [18] = system: KM12 colon
Compound,growth [1],growth [2],growth [3],growth [4],growth [5],growth [6],growth [7],growth [8],growth [9],growth [10],growth [11],growth [12],growth [13],growth [14],growth [15],growth [16],growth [17],growth [18]
O=C(/C=C/c1cccc(Oc2ccccc2)c1)c1ccc(Nc2nc(Nc3ccc(F)cc3)nc(Nc3ccc(Cl)cc3)n2)cc1,-14.9% (active),25.4%,104%,99.5%,97.9%,120%,94%,104%,109%,96.8%,95.4%,104%,112%,104%,89.6%,95.1%,67.1%,105%
CC1(C)CC(=O)C2=C(C1)C(c1ccc(Cl)cc1)n1ncc(C#N)c1N2 (stereo unspecified),109%,96%,97%,103%,96.3%,82.8%,85.7%,113%,98.1%,106%,85.8%,103%,103%,99.3%,95.4%,98.4%,107%,110%
COc1ccc(C(=O)/C=C/c2ccccc2)cc1S(N)(=O)=O,13.4%,64.9%,46.2%,101%,86.1%,116%,54.3%,52.4%,74.4%,79.3%,77.6%,75.2%,96.5%,25.8%,25%,13.4%,95.2%,38%
Cc1cccc(N=Nc2cccc(C)c2)c1,108%,110%,103%,94.2%,107%,106%,102%,113%,117%,108%,110%,108%,100%,106%,97.5%,111%,112%,110%
CCN(CC)c1ccc(-c2cc(-c3cc(OC)c(OC)c(OC)c3)nc(N3CCC(O)CC3)c2C#N)cc1,12%,-11.8% (active),10.6%,2.43% (active),40.5%,-5.1% (active),2.12% (active),-58.6% (active),-13.8% (active),5.08% (active),2.08% (active),-1.42% (active),-40.8% (active),9.95% (active),-33.3% (active),-51% (active),-10.5% (active),-26.8% (active)
N#CC1=C(N)Oc2c(sc3c(F)cccc23)C1c1ccc([N+](=O)[O-])cc1 (stereo unspecified),5.1% (active),-9.41% (active),-21.6% (active),-14.6% (active),15.1%,-7.03% (active),-26% (active),-55.1% (active),-26.1% (active),-14.2% (active),-3.63% (active),-48.3% (active),-28.7% (active),-33.7% (active),-18.1% (active),-84.8% (active),-40.8% (active),-32.4% (active)
COc1cc(/C=N/NC(=O)c2ccc(-n3cc(-c4ccccc4)nn3)cc2)cc(OC)c1OC,55.4%,24%,49%,105%,45.8%,73.7%,57%,93%,53.1%,80.8%,59.8%,53.8%,33.1%,64.8%,14.1%,89.5%,84.3%,53.1%
ClC(Cl)c1nc(-c2ccccc2)n2nc(-c3ccccc3)cc2n1,7.56% (active),0.699% (active),16.5%,0.621% (active),-10.8% (active),9.58% (active),52.7%,-28.3% (active),-27.3% (active),6.09% (active),28.5%,77.2%,12%,-35.3% (active),3.37% (active),4.82% (active),-82.1% (active),-32% (active)
O=Nc1ccc(NC(=O)Nc2ccc([N+](=O)[O-])cc2)cc1,81.1%,44.1%,91.5%,122%,87.1%,102%,99.5%,98.4%,91.6%,91.6%,78.9%,98.3%,96.5%,97.4%,94%,86.5%,104%,90.7%
N#Cc1ccc(O)c(C2=NCC(c3ccc(-c4ccccc4)cc3)O2)c1 (stereo unspecified),23.7%,23.8%,16.6%,38.7%,-1.03% (active),3.28% (active),13.7%,22.7%,48.9%,5.24% (active),-1.94% (active),16.3%,26.8%,23.9%,10.3%,9.12% (active),34.8%,16.6%
C=C(C)[C@@H]1CC[C@]2(C(=O)Nc3ccccn3)CC[C@]3(C)[C@H](CC[C@@H]4[C@@]5(C)CCCNC(C)(C)[C@@H]5CC[C@]43C)[C@@H]12,-29.5% (active),-46% (active),12.4%,70.7%,8.81% (active),32.2%,35.4%,20.9%,26.9%,61%,25.9%,25.7%,2.12% (active),-31.7% (active),8.22% (active),-43.4% (active),5.09% (active),10.6%
O=C(Nc1cc(Cl)cc(Cl)c1)Oc1c(Cl)c(Cl)c(Cl)c(Cl)c1Cl,64.5%,37%,78.1%,87.3%,82.4%,77.2%,79.2%,54.9%,63.5%,77.5%,77.5%,74.9%,75.9%,88.3%,83%,62.1%,93.4%,83.3%
CN(C)CCCn1c2c(c3ccncc3c1=O)C(=O)c1ccccc1-2,-26% (active),-22.7% (active),0.796% (active),0.243% (active),-8.01% (active),34.8%,0.297% (active),-12.3% (active),19.8%,-23.5% (active),-12.3% (active),3.87% (active),7.89% (active),-28.1% (active),1.65% (active),-18.7% (active),25.6%,-12.6% (active)
Nc1nc(N(Cc2ccccc2)c2ccccc2)c2cn[nH]c2n1,4.11% (active),58.5%,80.3%,100%,78.6%,95.6%,80.7%,76.7%,58.2%,59.9%,44.4%,68.2%,9.3% (active),25%,43.8%,40.9%,71.2%,35.1%
N#Cc1c(-c2ccc(Cl)cc2)nc(NN=Cc2ccc[nH]2)nc1N1CCOCC1,31.2%,6.36% (active),85.1%,99.6%,72.6%,84.7%,67.9%,45.6%,95%,84.5%,64.9%,16.9%,94.7%,89.2%,70.7%,90.1%,94.1%,36.5%
COc1ccc(C(c2cc(OC)c(OC)c(OC)c2)N2CCCCC2)cc1 (stereo unspecified),18.5%,51.2%,50.1%,69.6%,69.2%,16.7%,47.1%,8.29% (active),16.6%,24%,33.6%,49.7%,-21.8% (active),14.5%,23.6%,29.1%,79.6%,30.2%
O=C1CCCCN1c1ccc(C2=NCCCN2)cc1,99.8%,57.4%,104%,95.9%,91.3%,119%,95.9%,83.9%,73.2%,103%,57.8%,89.6%,96.9%,85.7%,84.2%,92.1%,109%,90%
